Pf growth 48h: inhibits P. falciparum growth in the first generation, 48 h | P. falciparum luciferase growth in erythrocytes, 48 h | Potency, µM (series often up to 28.7 µM), most hits filed as inhibitors | 310,000 tested, 5.9% active
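A one-generation exposure of luciferase-tagged malaria parasites in RPMI 1640/Albumax erythrocyte culture, 37 C and 5% CO2. Inhibition is inferred from decreased luminescence after adding detection reagent.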
SARS PLP yeast: blocks SARS-CoV papain-like protease in a yeast assay; Potency, µM (doses to about 32.9 µM), actives largely listed as activators; S. cerevisiae expressing SARS-CoV PLpro, growth rescue; 330,000 tested, 0.19% active; AID 485353; calls by dose curve; note: nearly all actives have a fitted effect of over 55% in size
Shiga toxin inh: Shiga toxin inhibition; Vero cells, Shiga toxin protein synthesis inhibition reporter; inhibition, % at 38.7 µM; 290,000 tested, 9.2% active; AID 2315; in the data active = inhibition mostly above about 28%, no sharp cut-off; inactive = mostly below about 43%
Pf growth 96h: P. falciparum growth inhibition at 96 hour, primary screen for plastid delayed-death inhibitors. P. falciparum luciferase reporter growth, 96 h. Potency, µM (highest dose often 28.7 µM), actives largely listed as inhibitors. 320,000 tested, 6.9% active. AID 504834
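Erythrocytes infected with luciferase-expressing P. falciparum were dispensed at 2% hematocrit and 0.05% parasitemia (final), then incubated with compounds 96 hours at 37 C in 5% CO2. Luminescence after detection reagent addition reported growth.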
NS1 function inh: influenza NS1 inhibition | Potency, µM (series often up to 46.1 µM) | 270,000 tested, 0.4% active | AID 2326; calls by dose curve; note: actives are rising curves; nearly all actives have a fitted effect of over 50% in size
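OD600 was taken as the measure of yeast growth restored by compound in an NS1-expressing S. cerevisiae strain. Cells had been washed out of glucose medium and diluted 1:100 into galactose -URA medium, pH 6.0.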
Cycloheximide cs: counter-screen hit for Shiga toxin inhibitors, cycloheximide | cell reporter, cycloheximide protein synthesis inhibition counterscreen | max response, % | 300,000 tested, 12% active | AID 2314; in the data active = max response mostly above about 13%, no sharp cut-off; inactive = mostly below about 14%; note: read at 38.3 µM for the half of the compounds with a filed dose
A number is an active result; n = inactive; u = inconclusive; x = not tested or not shown; ! = not confirmed by another sample; [ ] = dose if it differs, or a comment. Most compounds without a hit are left out; they make up all but 21% or so of the library. Unless noted, calls come from the whole dose curve; as a rule, active = well fitted inhibition curve with a large enough effect; inconclusive = small, poorly fitted or top-dose-only effect, or another doubt; inactive = no such curve, though single readings can be large or run the other way.

SMILES | Pf growth 48h | SARS PLP yeast | Shiga toxin inh | Pf growth 96h | NS1 function inh | Cycloheximide cs
CCNc1ccc(Br)cc(C(=O)/C=C/c2ccc(Cl)cc2Cl)c1=O | u | n | n | n | n | n
Cc1n(N)c2ccccc2[n+]1CC(=O)c1ccccc1 | u | n | n | n | n | n
Cc1ccc(C)c(NC(=O)C2COc3ccccc3O2)c1 (centres undefined) | u | n | n | u | n | 14
Cn1c(SCC(=O)Nc2ccc(Br)cn2)nnc1C1CC1 | n | n | n | n | n | n
CCOc1ccc(NC(=O)CN(C2CCCCC2)S(C)(=O)=O)cc1 | x | n | n | n | n | n
Cc1ccc(C(=O)OCC(=O)c2cc(C)n(CC3CCCO3)c2C)cc1 (centres undefined) | n | n | 107.5 | n | n | 40.0
O=C(CSc1nnnn1C1CCCCC1)Nc1ccccc1N1CCOCC1 | n | n | n | n | n | n
COCCNC(=O)CN(C(=O)c1ccc(N2CCCC2)nc1)c1ccc(Cl)cc1 | n | n | n | u | n | n
Clc1cc(Cl)c(OCc2nc(-c3ccccn3)no2)cc1Cl | n | n | 125.4 | x | n | 47.4
CCc1ccc(-c2nc(CCl)cs2)cc1 | n | n | 90 | n | n | 37
Cc1ccc2nc(SCC(=O)c3c[nH]c4ccccc34)[nH]c2c1 | 2.94µM | n | 70.5 | u | n | n
O=C(NCC1CCCO1)c1ccc[nH]1 (centres undefined) | n | n | n | n | n | n
Cc1ncoc1C(=O)Nc1cccc(Cl)c1 | n | n | 100 | n | n | 63
COc1cccc2[nH]c(-c3ccccn3)nc12 | x | x | x | x | n | x
Cc1cc(N/N=C/c2ccc(O)cc2)nc(NS(=O)(=O)c2ccccc2)n1 | n | n | n | n | n | n
CCOc1ccccc1NC(=O)c1cc(-c2ccncc2)nc2c(Cl)cccc12 | 5.22µM | n | n | n | n | n
COC(=O)c1nn(-c2ccc(-c3ccccc3)cc2)cc1O | n | n | n | n | n | 29.4
O=C(O)c1ccc(-c2ncc[nH]2)cc1 | u | n | n | u | x | n
O=C(O)c1ccc(NC2CC(=O)N(Cc3ccccc3)C2=O)cc1 (centres undefined) | n | n | n | n | n | n
CC(C)c1ccc(NC(=O)Cc2c(C(=O)O)n(C)c3ccccc23)cc1 | x | n | n | u | n | n
Cc1ccc(OCc2cc(C(=O)N(C)Cc3cnn(-c4ccccc4C)c3)no2)cn1 | n | n | n | u | n | 20
O=c1nccc(N/N=C/c2ccccc2O)[nH]1 | 9.28µM | n | n | 0.828µM | n | 26.9
CCNC(=O)CC1C(=O)N(c2ccc(C)cc2)C(=O)N1CCC(C)C (centres undefined) | n | n | n | 11.7µM | n | n
COc1ccc(C2=C/C(=C\c3ccc(OC(C)=O)cc3)C(=O)O2)cc1 | n | n | 87 | n | x | 40
CCc1cccc(NC(=S)N(CCOC)C(C)c2ccco2)c1 (centres undefined) | n | n | n | u | n | n
SMILES | Pf growth 48h | SARS PLP yeast | Shiga toxin inh | Pf growth 96h | NS1 function inh | Cycloheximide cs
O=c1oc2ccccc2c2c1C1O[C@](c3ccsc3)(Cc3ccccc31)O2 | 1.69µM | n[6.58 µM] | n | u | n | n
COc1ccc(S(=O)(=O)N2CCC(C(=O)Nc3ccccc3N3CCCC3)CC2)cc1OC | u | n | n | 12µM | n | n
Fc1ccccc1C1CC(c2ccco2)=Nc2ccccc2S1 (centres undefined) | n | n | 104 | n | n | 49
CC(C)=C[C@H]1[C@@H](C(=O)Oc2ccccc2C(C)C)C1(C)C | x | x | x | x | n | x
COCCNc1oc(-c2ccc(Cl)cc2)nc1C#N | n | n | 70 | u | n | 38
CC(Sc1nnc(C(C)Oc2ccccc2F)o1)C(=O)NCc1ccc2c(c1)OCO2 (centres undefined) | n | n | x | n | x | x
CCCNC(=O)NC(=O)c1cnccc1C(F)(F)F | n | n | n | n | n | n
CCN1C(=O)S/C(=C/c2ccc(Sc3nc4ccccc4[nH]3)o2)C1=O | n | n | n | 9.3µM | n | n
Nc1ncnc(Nc2ccccc2)n1 | n | n | x | n | x | x
O=C(CCN1C(=O)C2CCCCC2C1=O)N1CCN(S(=O)(=O)c2ccccc2)CC1 (centres undefined) | u | n | x | n | x | x
O=C(NCCn1cccn1)C1CCC(=O)N(CCc2ccccc2)C1 (centres undefined) | n | n | n | 13.1µM | n | n
CC(NCC(=O)Nc1ccccc1C(=O)NC1CC1)c1ccco1 (centres undefined) | 1.65µM | n | x | n | x | x
Cc1cccc(C(=O)Nc2nc(C)c(C(=O)Nc3ccc4c(c3)CCC4)s2)c1 | n | n | n | n | n | 17
CC(C)NC(=O)NC(=O)COC(=O)c1cccc(OC(F)F)c1 | n | n | n | u | x | n
CCOC(=O)C1=C(C)NC(=O)NC1c1ccc(N2CCC(c3ccccc3)=N2)cc1 (centres undefined) | u | n | 26 | n | n | 11
CCCCCC(=O)Nc1nc(C)c(-c2csc(Nc3ccccc3OC)n2)s1 | u | n | n | 2.94µM | u | n
O=C1CN(C(=O)c2ccccc2)c2ccccc2N1 | n | n | n | x | n | n
Cc1cccc(NC(=S)NCc2ccc3c(c2)OCO3)c1 | n | n | n | n | n | n
COc1ccc(/C=N/NC(=O)c2cc[n+]([O-])cc2)cc1O | n | n | n | n | n | n
Cc1occc1C(=O)N(C)Cc1nc(-c2ccc(Cl)cc2)no1 | n | n | n | n | n | n
COc1ccc(-c2coc3cc(O[C@@H]4O[C@H](CO)[C@@H](O)[C@H](O)[C@H]4O)c(OC)cc3c2=O)cc1 | x | n | x | x | x | x
O=C(Cc1ccccc1F)Nc1nc(-c2cccnc2)cs1 | u | n | n | n | n | n
CC(NC(=O)Nc1cccc(Cl)c1)C(c1cccs1)N1CCCC1 (centres undefined) | u | n | n | 9.3µM | n | n
Cc1ccc(NNC(=O)c2cc(C(C)(C)C)nn2Cc2ccccc2)cc1 | u | n | n | u | n | n
O=C(Nc1nc(-c2ccccc2)ns1)c1ccncc1 | n | n | n | n | n | n
Cc1[nH]n(-c2ccccc2)c(=O)c1/C=N/NC(=O)c1ccccc1F | x | n | 64.1 | 2.33µM | n | 24.7
COc1cccc(CNC(=O)C2CCN(C(=O)N3CC(C)Oc4ccccc43)CC2)c1 (centres undefined) | u | n | n | u | n | n
CC(OC(=O)c1ccc([N+](=O)[O-])s1)C(=O)NC1CCCCC1C (centres undefined) | 13µM | n | x | u | x | x
C[C@H](CO)N1C[C@H](C)[C@@H](CN(C)S(=O)(=O)c2ccc(F)cc2)Oc2c(NS(=O)(=O)c3ccccc3)cccc2C1=O | x | n | x | x | x | x
Cc1ccsc1C1C(C#N)=C(N)N(N(C)C)C2=C1C(=O)CC(C)(C)C2 (centres undefined) | u | n | n | u | x | n

Screens deposited in PubChem BioAssay by National Center for Advancing Translational Sciences (NCATS).
